Inconclusive results are not listed. Entries that show only a call come without a potency. Calls of active or inactive are those of the source. Unless noted, calls follow the shape of the dose curve; as a rule, active = well fitted curve in the direction sought with a large enough effect in the repeat runs; inconclusive = weak or mixed curves; inactive = no such curve, though single readings can be large; an effect the other way counts as inactive or inconclusive.
Columns and labels:
[1] = target: Acetylcholinesterase (Homo sapiens) (UniProt P22303); assay: Acetylcholinesterase (AChE) small molecule antagonists: colormetric cell-based qHTS assay (AID 1347395; calls by dose curve; also: nearly all actives have a fitted effect of over 30% in size)
In short: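 AChE inhibition read colorimetrically via DTNB–thiocholine in SH-SY5Y cells. Compound 30 min, substrate 90 min, both 37 C.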

[2] = target: Acetylcholinesterase (Homo sapiens) (UniProt P22303); assay: Acetylcholinesterase (AChE) small molecule antagonists: enzyme-based qHTS assay (AID 1347397; calls by dose curve; also: nearly all actives have a fitted effect of over 55% in size); conditions: Potency: AChE enzyme activity inhibition
In short: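 Enzyme inhibition was scored from DTNB-detected thiocholine formed by recombinant human AChE acting on acetylthiocholine. The 30 min compound preincubation and 10 min substrate reaction were both run at room temperature, with DMSO as vehicle control.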

[3] = target: Acetylcholinesterase (Homo sapiens) (UniProt P22303); assay: Acetylcholinesterase (AChE) small molecule antagonists: fluorescence cell-based qHTS assay (AID 1347398; calls by dose curve; also: nearly all actives have a fitted effect of over 50% in size); conditions: Potency: AChE activity
In short: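 Endogenous acetylcholinesterase of SH-SY5Y neuroblastoma cells is measured in situ. After overnight attachment and 30 min compound exposure, cells receive acetylthiocholine and Thiolite Green; fluorescence is read after 40 min at room temperature.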

[4] = target: Acetylcholinesterase (Homo sapiens) (UniProt P22303); assay: Acetylcholinesterase (AChE) small molecule antagonists: enzyme-based qHTS assay with human liver microsomes (AID 1347399; calls by dose curve; also: nearly all actives have a fitted effect of over 60% in size); conditions: Potency: qHTS inhibition
In short: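 Recombinant human AChE (50 mU/mL in the enzyme mix) and human liver microsomes (0.25 mg/mL final) were preincubated with compound and NADPH (0.25 mg/mL final) for 30 min at 37 C. Acetylthiocholine/DTNB was then added; thiocholine was read colorimetrically after 10 min at room temperature.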

[5] = target: Cytochrome P450 2D6 (Homo sapiens) (UniProt P10635); assay: Cytochrome P450 Family 2 Subfamily D Member 6 (CYP2D6) small molecule antagonists: luciferase reporter qHTS assay (AID 1671196); also: nearly all actives have a fitted effect of over 50% in size; also: potency is read from the fitted curve at half-maximal effect
In short: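 P450-Glo format: CYP2D6 converts a proluciferin substrate to luciferin in an NADPH-driven reaction lasting 1 h at room temperature. Light output, proportional to CYP2D6 activity, reflects interference by test chemicals.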

[6] = target: Cytochrome P450 2C19 (Homo sapiens) (UniProt P33261); assay: Cytochrome P450 Family 2 Subfamily C Member 19 (CYP2C19) small molecule antagonists: luciferase reporter qHTS assay (AID 1671197); also: nearly all actives have a fitted effect of over 65% in size; also: potency is read from the fitted curve at half-maximal effect
In short: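 Compounds were tested on CYP2C19 activity via proluciferin conversion to luciferin. The 37C, 1 h reaction followed NADPH addition; detection reagent stopped it.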

[7] = target: Cytochrome P450 2C9 (Homo sapiens) (UniProt P11712); assay: Cytochrome P450 Family 2 Subfamily C Member 9 (CYP2C9) small molecule antagonists: luciferase reporter qHTS assay (AID 1671198); also: nearly all actives have a fitted effect of over 50% in size; also: potency is read from the fitted curve at half-maximal effect
In short: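 P450-Glo proluciferin substrate with CYP2C9 enzyme; 10 min RT preincubation, then NADPH regeneration 1 h at 37C; luciferin detection reagent 20 min RT, luminescence in relative luminescence units.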

[8] = target: Voltage-gated inwardly rectifying potassium channel KCNH2 (Homo sapiens) (UniProt Q12809); assay: Human Ether-a-go-go-Related Gene (hERG) channel small molecule antagonists: fluorescence cell-based qHTS assay (AID 1671200); also: nearly all actives have a fitted effect of over 50% in size; also: potency is read from the fitted curve at half-maximal effect
In short: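 Kinetic two-minute fluorescence traces, sampled at 1 s, were collected following thallium stimulus of U2OS cells (1000 per well) that had been cultured overnight at 37 C and loaded with FluxOR II.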

[9] = target: Cytochrome P450 3A4 (Homo sapiens) (UniProt P08684); assay: Cytochrome P450 Family 3 Subfamily A Member 4 (CYP3A4) small molecule antagonists: luciferase reporter qHTS assay (AID 1671201); also: nearly all actives have a fitted effect of over 50% in size; also: potency is read from the fitted curve at half-maximal effect
In short: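 Proluciferin-to-luciferin conversion by CYP3A4, NADPH-regenerated, 1 h RT; luminescence read as RLU. Ketoconazole as control.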

[10] = target: Cytochrome P450 1A2 (Homo sapiens) (UniProt P05177); assay: Cytochrome P450 Family 1 Subfamily A Member 2 (CYP1A2) small molecule antagonists: luciferase reporter qHTS assay (AID 1671199); also: nearly all actives have a fitted effect of over 50% in size; also: potency is read from the fitted curve at half-maximal effect
In short: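 Inhibition of CYP1A2 conversion of proluciferin to luciferin, detected by luminescence. Reaction run 1 h at room temperature with NADPH regeneration after brief compound preincubation.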

Cytochrome P450 3A4 (Homo sapiens), sequence (P08684 whole entry, looked up): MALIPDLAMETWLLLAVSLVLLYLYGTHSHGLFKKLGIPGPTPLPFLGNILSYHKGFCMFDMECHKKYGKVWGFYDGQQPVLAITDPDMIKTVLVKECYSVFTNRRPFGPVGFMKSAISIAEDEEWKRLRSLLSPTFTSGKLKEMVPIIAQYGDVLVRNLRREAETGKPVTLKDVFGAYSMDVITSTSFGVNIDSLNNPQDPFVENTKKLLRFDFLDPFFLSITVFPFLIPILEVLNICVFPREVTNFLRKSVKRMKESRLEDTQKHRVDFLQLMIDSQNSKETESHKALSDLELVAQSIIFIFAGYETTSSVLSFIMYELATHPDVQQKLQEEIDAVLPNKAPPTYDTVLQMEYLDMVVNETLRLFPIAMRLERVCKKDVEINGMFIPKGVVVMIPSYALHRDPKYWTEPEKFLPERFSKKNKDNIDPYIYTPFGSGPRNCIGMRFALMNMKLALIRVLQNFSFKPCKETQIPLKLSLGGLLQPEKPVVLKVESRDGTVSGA
Cytochrome P450 1A2 (Homo sapiens), sequence (P05177 whole entry, looked up): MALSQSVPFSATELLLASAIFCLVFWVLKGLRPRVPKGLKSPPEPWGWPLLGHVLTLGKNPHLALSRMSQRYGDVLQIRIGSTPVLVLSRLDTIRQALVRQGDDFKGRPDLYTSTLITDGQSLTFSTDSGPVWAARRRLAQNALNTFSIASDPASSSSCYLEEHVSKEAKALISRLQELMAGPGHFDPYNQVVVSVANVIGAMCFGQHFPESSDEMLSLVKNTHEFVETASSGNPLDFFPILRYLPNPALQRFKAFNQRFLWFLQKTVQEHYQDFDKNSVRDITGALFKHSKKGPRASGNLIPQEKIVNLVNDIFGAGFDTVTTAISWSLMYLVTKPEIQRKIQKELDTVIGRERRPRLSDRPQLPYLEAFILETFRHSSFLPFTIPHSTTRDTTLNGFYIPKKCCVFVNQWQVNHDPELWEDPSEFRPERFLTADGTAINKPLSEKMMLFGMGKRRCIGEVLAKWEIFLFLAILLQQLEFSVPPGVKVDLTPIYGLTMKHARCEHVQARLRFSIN
Cytochrome P450 2C19 (Homo sapiens), sequence (P33261 whole entry, looked up): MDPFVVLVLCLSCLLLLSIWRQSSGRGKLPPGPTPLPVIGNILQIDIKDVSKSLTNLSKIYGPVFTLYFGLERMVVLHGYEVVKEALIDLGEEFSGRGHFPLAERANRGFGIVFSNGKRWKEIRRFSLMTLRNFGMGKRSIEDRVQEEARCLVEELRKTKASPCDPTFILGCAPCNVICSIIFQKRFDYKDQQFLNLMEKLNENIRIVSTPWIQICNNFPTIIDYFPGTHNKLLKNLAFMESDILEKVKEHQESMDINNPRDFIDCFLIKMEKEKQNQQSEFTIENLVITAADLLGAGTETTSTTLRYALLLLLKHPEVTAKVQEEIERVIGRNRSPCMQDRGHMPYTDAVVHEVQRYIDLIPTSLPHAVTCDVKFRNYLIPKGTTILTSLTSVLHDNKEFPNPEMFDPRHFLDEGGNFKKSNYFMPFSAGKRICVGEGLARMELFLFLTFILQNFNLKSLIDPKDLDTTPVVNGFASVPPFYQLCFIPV
Voltage-gated inwardly rectifying potassium channel KCNH2 (Homo sapiens), sequence (Q12809 whole entry, looked up): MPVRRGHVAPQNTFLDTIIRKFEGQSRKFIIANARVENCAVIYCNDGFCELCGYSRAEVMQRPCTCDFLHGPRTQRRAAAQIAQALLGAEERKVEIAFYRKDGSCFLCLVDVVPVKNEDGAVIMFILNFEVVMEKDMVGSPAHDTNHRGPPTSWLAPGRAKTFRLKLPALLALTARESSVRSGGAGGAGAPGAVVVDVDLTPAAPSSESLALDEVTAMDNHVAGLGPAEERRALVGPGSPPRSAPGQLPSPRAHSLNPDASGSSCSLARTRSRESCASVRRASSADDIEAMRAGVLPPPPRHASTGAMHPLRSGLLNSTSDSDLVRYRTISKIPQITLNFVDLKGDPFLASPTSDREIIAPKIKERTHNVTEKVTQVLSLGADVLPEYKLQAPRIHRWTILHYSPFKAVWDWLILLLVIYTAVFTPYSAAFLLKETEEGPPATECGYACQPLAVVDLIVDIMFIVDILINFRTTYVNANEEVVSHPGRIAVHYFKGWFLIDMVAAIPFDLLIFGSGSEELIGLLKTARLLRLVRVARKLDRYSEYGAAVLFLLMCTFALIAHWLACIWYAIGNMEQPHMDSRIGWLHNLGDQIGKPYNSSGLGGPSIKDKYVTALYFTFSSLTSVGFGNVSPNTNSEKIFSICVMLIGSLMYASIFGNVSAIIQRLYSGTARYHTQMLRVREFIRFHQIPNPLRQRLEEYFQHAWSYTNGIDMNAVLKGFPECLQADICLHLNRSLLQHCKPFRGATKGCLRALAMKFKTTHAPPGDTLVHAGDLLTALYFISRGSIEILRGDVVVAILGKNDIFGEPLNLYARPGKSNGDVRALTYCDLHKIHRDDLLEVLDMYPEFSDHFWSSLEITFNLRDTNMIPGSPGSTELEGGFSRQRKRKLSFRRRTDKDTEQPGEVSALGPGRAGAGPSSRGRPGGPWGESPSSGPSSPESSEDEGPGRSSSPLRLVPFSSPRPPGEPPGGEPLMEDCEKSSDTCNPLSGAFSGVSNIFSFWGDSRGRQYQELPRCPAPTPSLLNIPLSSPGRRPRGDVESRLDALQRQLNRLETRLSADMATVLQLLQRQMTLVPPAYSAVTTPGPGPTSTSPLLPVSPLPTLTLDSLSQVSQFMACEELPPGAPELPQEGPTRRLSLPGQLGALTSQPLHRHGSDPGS
Acetylcholinesterase (Homo sapiens), sequence (P22303 whole entry, looked up): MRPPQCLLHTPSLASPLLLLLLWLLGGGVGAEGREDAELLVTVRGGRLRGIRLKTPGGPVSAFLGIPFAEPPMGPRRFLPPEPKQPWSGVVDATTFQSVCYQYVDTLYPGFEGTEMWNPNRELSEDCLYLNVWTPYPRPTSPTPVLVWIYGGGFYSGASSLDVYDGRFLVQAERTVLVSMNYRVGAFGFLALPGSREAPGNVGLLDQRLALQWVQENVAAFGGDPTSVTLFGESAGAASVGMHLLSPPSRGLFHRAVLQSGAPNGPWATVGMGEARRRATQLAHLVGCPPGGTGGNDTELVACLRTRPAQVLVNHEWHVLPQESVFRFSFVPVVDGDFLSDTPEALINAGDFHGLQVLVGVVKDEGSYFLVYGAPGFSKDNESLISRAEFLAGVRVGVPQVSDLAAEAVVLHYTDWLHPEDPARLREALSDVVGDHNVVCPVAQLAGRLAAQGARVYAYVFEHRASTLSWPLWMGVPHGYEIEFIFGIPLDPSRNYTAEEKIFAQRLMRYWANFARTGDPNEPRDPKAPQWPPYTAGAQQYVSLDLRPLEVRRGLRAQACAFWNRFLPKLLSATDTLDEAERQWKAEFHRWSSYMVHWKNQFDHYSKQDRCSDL
Cytochrome P450 2C9 (Homo sapiens), sequence (P11712 whole entry, looked up): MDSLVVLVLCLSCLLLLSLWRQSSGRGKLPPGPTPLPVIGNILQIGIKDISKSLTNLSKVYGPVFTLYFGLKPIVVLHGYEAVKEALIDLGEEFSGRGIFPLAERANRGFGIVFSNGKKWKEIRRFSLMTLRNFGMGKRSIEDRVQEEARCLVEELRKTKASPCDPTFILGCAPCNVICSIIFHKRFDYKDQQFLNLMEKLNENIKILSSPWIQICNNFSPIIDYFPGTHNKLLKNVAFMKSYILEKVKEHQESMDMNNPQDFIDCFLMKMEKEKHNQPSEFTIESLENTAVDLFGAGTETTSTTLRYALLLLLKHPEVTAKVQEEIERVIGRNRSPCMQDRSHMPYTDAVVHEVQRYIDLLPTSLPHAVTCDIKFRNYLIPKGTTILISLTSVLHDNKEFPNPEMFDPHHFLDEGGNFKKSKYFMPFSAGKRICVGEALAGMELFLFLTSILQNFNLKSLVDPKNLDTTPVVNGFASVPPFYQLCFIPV
Cytochrome P450 2D6 (Homo sapiens), sequence (P10635 whole entry, looked up): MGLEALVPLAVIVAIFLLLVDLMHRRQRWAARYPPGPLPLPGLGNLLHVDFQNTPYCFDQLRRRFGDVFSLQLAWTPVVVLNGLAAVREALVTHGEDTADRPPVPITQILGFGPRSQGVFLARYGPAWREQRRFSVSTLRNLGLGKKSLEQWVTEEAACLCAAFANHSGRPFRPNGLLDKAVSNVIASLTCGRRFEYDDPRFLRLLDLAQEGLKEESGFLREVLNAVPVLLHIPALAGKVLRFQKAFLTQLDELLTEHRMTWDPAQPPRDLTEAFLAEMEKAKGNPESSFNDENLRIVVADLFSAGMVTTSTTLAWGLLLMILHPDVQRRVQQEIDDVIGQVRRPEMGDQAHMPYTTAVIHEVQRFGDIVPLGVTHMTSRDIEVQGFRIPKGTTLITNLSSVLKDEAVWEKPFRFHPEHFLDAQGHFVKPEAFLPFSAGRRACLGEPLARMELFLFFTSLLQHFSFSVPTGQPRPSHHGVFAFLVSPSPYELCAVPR

Row | Structure (SMILES) | Potency [1] | Potency [2] | Potency [3] | Potency [4] | Potency [5] | Potency [6] | Potency [7] | Potency [8] | Potency [9] | Potency [10]
1 | O=C(C(Cl)(Cl)Cl)C(Cl)(Cl)Cl | inactive | inactive | inactive | inactive | 36.3 µM (active) | inactive | inactive | inactive | inactive | 
2 | CC1Sc2c(C(=O)O)c(=O)c3cc(F)c(N4CCNCC4)cc3n21 (stereo not given) | inactive | inactive | inactive | inactive | inactive | inactive |  | inactive | inactive | inactive
3 | C=CC(=O)OCC(C)O (stereo not given) | inactive | inactive | inactive | inactive | inactive | inactive | inactive | inactive | inactive | 
4 | C=CC(=O)OCC(C)C | inactive | inactive | inactive | inactive | inactive | inactive | inactive | inactive | inactive | 
5 | CCCCC(CC)COP(=O)(Oc1ccccc1)Oc1ccccc1 (stereo not given) | inactive | inactive | inactive | inactive | inactive | 2.83 µM (active) | 3.99 µM (active) |  | 5.64 µM (active) | 25.2 µM (active)
6 | ClCC(Br)CBr (stereo not given) | inactive | inactive | inactive | inactive | inactive | inactive | inactive | inactive | inactive | 
7 | Oc1ccc(Cl)c(Cl)c1Cl | inactive | inactive | inactive | inactive | inactive | 26.1 µM (active) |  | inactive |  | 26.1 µM (active)
8 | CCCCCCCCOC(=O)c1ccc(C(=O)OCCCCCCCC)c(C(=O)OCCCCCCCC)c1 | inactive | inactive | inactive | inactive | inactive | 80.6 µM (active) |  | inactive | inactive | inactive
9 | N#C/C(N)=C(/N)C#N | inactive | inactive | inactive | inactive | inactive | 30.8 µM (active) |  | inactive |  | 21.8 µM (active)
10 | C=CCCl | inactive | inactive | inactive | inactive | inactive | inactive | inactive | inactive | inactive | 
11 | CCOc1ccc(C(C)(C)COCc2cccc(Oc3ccccc3)c2)cc1 | inactive | inactive | inactive | inactive | 35.6 µM (active) | 17.8 µM (active) | 6.33 µM (active) | inactive | inactive | 
12 | CCOP(O)OCC | inactive | inactive | inactive | inactive | inactive | inactive | inactive | inactive | inactive | inactive
13 | COC(N)=O | inactive | inactive | inactive | inactive | inactive | inactive | inactive | inactive | inactive | 35.6 µM (active)
14 | COc1cc(CC(C)N)cc2c1OCO2 (stereo not given) | inactive |  | inactive | inactive | 2.09 µM (active) |  | inactive | inactive | inactive | 74.1 µM (active)
15 | O=NN1CCCCCC1 | inactive |  | inactive | inactive | inactive | inactive | inactive | inactive | inactive | 
16 | CCCC(Cn1cncn1)c1ccc(Cl)cc1Cl (stereo not given) | inactive |  | inactive | inactive | 31.7 µM (active) | 0.142 µM (active) | 5.64 µM (active) | inactive | inactive | 22.4 µM (active)
17 | COc1nn(C(=O)NS(=O)(=O)c2ccccc2OC(F)(F)F)c(=O)n1C | inactive |  | inactive | inactive | inactive | inactive | 32.5 µM (active) | inactive | inactive | inactive
18 | II | inactive |  | inactive | inactive | 28.3 µM (active) | 56.4 µM (active) | 31.7 µM (active) | inactive |  | 71 µM (active)
19 | Cn1sc(Cl)cc1=O | inactive |  | inactive | inactive | inactive | inactive | 71 µM (active) | inactive | inactive | 
20 | O=C(O)C1(c2ccc3c(c2)OC[C@H](Cc2ccc(-c4ccccc4)cc2)[C@H]3O)CCCC1 | inactive |  | inactive | inactive | inactive |  | 71 µM (active) | inactive | inactive | inactive
21 | CCC(C)(NC(=O)c1cc(Cl)c(C)c(Cl)c1)C(=O)CCl (stereo not given) | inactive | inactive |  | inactive | 35.8 µM (active) | 25.3 µM (active) | 35.8 µM (active) | 43.9 µM (active) | 6.37 µM (active) | 2.26 µM (active)
22 | O=NN1CCNCC1 | inactive | inactive | inactive | inactive |  | 44.3 µM (active) |  | inactive | inactive | 
23 | CCCCCCCCCC(=O)O[C@H]1CC[C@H]2[C@@H]3CCC4=CC(=O)CC[C@@H]4[C@H]3CC[C@]12C | inactive |  | inactive | inactive | inactive |  | 15.5 µM (active) | inactive |  | inactive
24 | N#CCC#N | inactive | inactive | inactive | inactive |  |  | 63.3 µM (active) | inactive |  | inactive

— PubChem BioAssay (Tox21)
